Only some compounds are listed: those with a hit (about 3.4% of all), similar ones and a draw of the others.
MEKK2mut PB1 HTS: signal of MEK5 binding to mutant human MEKK2 PB1 domain | bead flow cytometry, Alexa488-MEK5 binding to MEKK2 mutant | AID 1530 | percent response, % at 10 µM | hit rate 0.35% among 290,000; in the data active means percent response above about 24%, passing the limit was not always enough
TMEM16A act: activators or potentiators of mouse TMEM16A chloride channel; Q8BHY3; HEK293 TMEM16A/YFP-H148Q/I152L, iodide quench fluorescence; hits give low values; B-score at 10 µM; hit rate 0.3% among 340,000;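 active means fluorescence-ratio B-score plate-corrected deviation score at least 3 library SD below zero, with starting fluorescence score within 5 deviations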;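 further: channel opened by trigger with iodide after compound preincubation; score built on the fluorescence ratio of max minus min over baseline; more negative score means more quench and so TMEM16A activation or potentiation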
ANO1 block: inhibitors of mouse TMEM16A calcium-activated chloride channel. Q8BHY3. HEK293 TMEM16A/YFP iodide influx fluorescence, ionomycin. normalized B-score (activity score, 25-100; higher = stronger inhibition) at 10 µM. hit rate 1.2% among 310,000. AID 588511;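 active means ratio plate-corrected score three or more library SD toward inhibition, starting fluorescence score within five deviations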;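 further: score derived from kinetic fluorescence span divided by baseline fluorescence per well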
MEKK2 WT-MEK5: raises or lowers MEK5 binding to wildtype human MEKK2 PB1 domain; binding response (% of control), % at 10 µM; bead flow cytometry, Alexa488-MEK5 binding to MEKK2 WT; actives lie on both sides; hit rate 1.1% among 290,000; Q9Y2U5; AID 1531; in the data active means binding response below about 67% or above about 130%
MEKK3 PB1 HTS: MEKK3-MEK5 PB1 interaction, increase or decrease. bead-based flow cytometry, Alexa488-MEK5 binding to MEKK3; actives lie on both sides; 0 = blocked by unlabeled MEK5, 100 = vehicle. binding response (% of control), % at 10 µM. hit rate 1.4% among 290,000;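 active means binding response more than 3 SD above or below the average of its plate-row segment, actives on both sides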;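 further: Alexa488 bead fluorescence after subtracting the streptavidin-only scavenger bead signal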
NTR1 agonist: NTR1 (human) agonism; P30989; NTR1-U2OS beta-arrestin-GFP spot imaging, agonist mode; activation, % at 20 µM; hit rate 0.17% among 330,000; AID 493036;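 active means activation at or above 40% of the spot to cytoplasm intensity ratio, with at least 20 cells analyzed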;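 further: 0% = DMSO without peptide and 100% = 100 nM NTR1 peptide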
Target sequence (P30989 whole entry, looked up): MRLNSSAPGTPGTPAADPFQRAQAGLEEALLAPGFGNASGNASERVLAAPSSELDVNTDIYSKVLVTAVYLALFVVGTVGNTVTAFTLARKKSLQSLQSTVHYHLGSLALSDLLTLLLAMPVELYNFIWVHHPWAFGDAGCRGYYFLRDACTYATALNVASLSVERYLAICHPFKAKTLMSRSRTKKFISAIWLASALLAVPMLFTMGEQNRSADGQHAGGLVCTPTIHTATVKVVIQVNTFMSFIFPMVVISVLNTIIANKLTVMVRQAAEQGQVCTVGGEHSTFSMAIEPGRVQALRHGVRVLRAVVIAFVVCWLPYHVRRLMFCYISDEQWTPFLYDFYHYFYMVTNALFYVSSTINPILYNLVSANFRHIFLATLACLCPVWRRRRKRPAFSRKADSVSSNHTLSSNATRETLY
MEKK2wt confirm: raises or lowers MEK5 binding to wildtype human MEKK2, retest | shares compounds with MEKK3 PB1 HTS | bead flow cytometry, Alexa488-MEK5 binding to MEKK2 WT; actives lie on both sides | binding response (% of control), % at 10 µM | hit rate 2.4% among 5,900; in the data active means binding response below about 16% or above about 210%; inactive means in between
MEKK2mut confirm: signal of MEK5 binding to mutant human MEKK2, retest; bead flow cytometry, Alexa488-MEK5 binding to MEKK2 mutant; shares compounds with MEKK3 PB1 HTS; hit rate 2% among 5,900; AID 1893; percent response, % at 10 µM; in the data active means percent response mostly above about 71%, no sharp cut-off; inactive means mostly below about 38%;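 further: higher means compound restores mutant binding toward wildtype level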
MEKK3 confirm: MEKK3-MEK5 PB1 inhibition, single concentration confirmation | shares compounds with MEKK3 PB1 HTS | bead flow cytometry, Alexa488-MEK5 binding to MEKK3; hits give low values | binding response (% of control), % at 10 µM | hit rate 1.8% among 5,900 | AID 1894;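 active means binding response below 72% of control, or above a set upper limit, though filed actives all read lower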;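 further: 100% = DMSO only wells and 0% = binding blocked by excess unlabeled MEK5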
* marks the source's active call; other numbers are inactive results; i = inactive; · = no result given; [ ] = dose if it differs, or a comment.

SMILES	MEKK2mut PB1 HTS	TMEM16A act	ANO1 block	MEKK2 WT-MEK5	MEKK3 PB1 HTS	NTR1 agonist	MEKK2wt confirm	MEKK2mut confirm	MEKK3 confirm
CCSc1nc(-c2ccc(OC)cc2)cc(-c2ccccc2)c1C#N	-4.0	i	i	96.0	98.0	6.7	·	·	·
CC(C)C1Cc2c(C#N)c(N)sc(=S)c2CO1 (stereo unspecified)	-5.0	i	i	48.0*[inhibitor]	85.0	-1.1	74.0	-12.0	96.0
O=S(=O)(/C=C/c1ccccc1)N1CCN(c2nc(-c3cccnc3)nc3ccccc23)CC1	0.0	i	i	98.0	102.0	1.7	·	·	·
CCOC(=O)c1c(CSc2ccccc2)n(C)c2cc(Br)c(OCC(O)CNC(CO)(CO)CO)cc12 (stereo unspecified)	-10.0	i	i	95.0	69.0*[inhibitor]	·	162.0	35.0	106.0
OC(c1cc(-c2ccc(C(F)(F)F)cc2)nc(C(F)(F)F)c1)C1CCCCN1 (stereo unspecified)	57.0*	i	i	165.0*	111.0	30.8	153.0	32.0	103.0
N=C1/C(=C/c2cccn2Cc2ccc(Cl)cc2)C(=O)N=C2SC=CN12	-1.0	i	i	107.0	129.0*	9.9	112.0	5.0	109.0
C=CCn1c(SCC(=O)NCc2ccc3c(c2)OCO3)nc2scc(-c3ccc(F)cc3)c2c1=O	1.0	i	i	106.0	106.0	5.6	·	·	·
CN(CCCNC(=O)CCC(=O)N1CCOc2ccc(Cl)cc21)Cc1ccccc1	9.0	i	i	108.0	101.0	-0.9	·	·	·
Cc1ccc(NCC(=O)N/N=C/c2cccc(Oc3ccccc3)c2)cc1	1.0	i	i	107.0	134.0*	13.7	104.0	-3.0	100.0
N/C(Cc1cccc2ccccc12)=N\OC(=O)Cc1cccs1	0.0	i	i	100.0	144.0*	3.5	98.0	0.0	102.0
C#CCOCCOCCOCCNc1nc(N2CCN(C(=O)CCCCCCCCCCNC(=O)Cn3cc(CCCCCN)nn3)CC2)nc(N2CCN(C(=O)CCCCCCCCCCNC(=O)[C@@H](CCC(=O)O)n3cc(CCCCCN)nn3)CC2)n1	·	i	i	·	·	-1.2	·	·	·
O=C(Nc1nnc(-c2ccco2)o1)c1ccc(N2C(=O)CCC2=O)cc1	-2.0	i	i	87.0	70.0*[inhibitor]	-0.1	95.0	2.0	106.0
COc1ccc([N+](=O)[O-])cc1NC(=O)C(C)OC(=O)C1CCC1 (stereo unspecified)	·	i	i	·	·	-0.7	·	·	·
CCO[C@H]1OC(C(N)=O)=C[C@@H](C(C)(C)C)[C@@H]1CCCO	-1.0	i	i	102.0	103.0	-2.0	·	·	·
CC(=O)N/N=C/c1cc(C(C)(C)C)cc(/C=N/NC(C)=O)c1O	-9.0	i	i	94.0	92.0	·	·	·	·
CN(C(=O)c1ccccc1OCc1ccc(Cl)cc1)c1ccccc1	9.0	i	i	103.0	105.0	5.9	·	·	·
CCc1ccccc1NC(=S)N=Nc1c(O)n(C)c2ccc(S(=O)(=O)N3CCOCC3)cc12	-2.0	i	i	90.0	93.0	0.2	·	·	·
O=C(NCCC1CCCCN1S(=O)(=O)c1cccs1)C(=O)NCc1ccccc1 (stereo unspecified)	·	i	i	·	·	0.3	·	·	·
NC(=O)c1sc2nc(-c3ccccc3)c3c(c2c1N)CCCC3	-1.0	i	i	97.0	100.0	-0.8	·	·	·
COc1ccc(NC(=O)CSCC(=O)N2c3ccccc3CCc3ccccc32)cc1	-1.0	i	i	100.0	148.0*	0.2	101.0	-1.0	99.0
O=[N+]([O-])c1ccc(/C=C/C2=NN(c3ccccc3)C(c3ccco3)C2)o1 (stereo unspecified)	44.0	i	·	·	15.0*[inhibitor]	·	29.0	-52.0	20.0*
Cc1cccc(NCC(=O)N/N=C/c2ccc(Br)cc2)c1	-16.0	i	i	48.0	47.0*[inhibitor]	8.4	98.0	2.0	103.0
Cc1cc2c(Nc3ccccc3)ncnc2s1	-7.0	i	i	80.0	73.0	-2.2	·	·	·
C/C(=N\NC(=O)Cc1c(C)[nH][nH]c1=O)c1ccc(Cl)c(Cl)c1	-2.0	i	i	99.0	100.0	-0.6	·	·	·
COc1ccc(-c2csc(/C(C#N)=C\c3ccc(OC)c([N+](=O)[O-])c3)n2)cc1	-1.0	i	i	97.0	98.0	-1.1	·	·	·
SMILES	MEKK2mut PB1 HTS	TMEM16A act	ANO1 block	MEKK2 WT-MEK5	MEKK3 PB1 HTS	NTR1 agonist	MEKK2wt confirm	MEKK2mut confirm	MEKK3 confirm
CN(Cc1ccc(-n2cccn2)cc1)Cc1nc(-c2cnccn2)no1	4.0	i	i	101.0	101.0	-2.3	·	·	·
COc1ccc(CC(=O)N2CCCC2)c(OC)c1	-2.0	i	i	99.0	100.0	-0.2	·	·	·
O=C1C2CCC(C2)C1CN1CCOCC1 (stereo unspecified)	·	i	·	·	·	·	·	·	·
COCCN(C(=O)C1CC1)c1nnc(-c2cccc(C)c2)s1	-21.0	i	i	0.0*[inhibitor]	0.0*[inhibitor]	1.0	109.0	15.0	110.0
COc1ccccc1NC(=O)CSc1nnc(COc2ccc(Cl)cc2)n1Cc1ccco1	1.0	i	i	101.0	106.0	4.9	·	·	·
C=CCOc1ccc(/C=C2\N=C(C)OC2=O)cc1OC	-6.0	i	i	53.0*[inhibitor]	61.0*[inhibitor]	0.4	103.0	3.0	101.0
COc1cc(SC)ccc1C(=O)N1CCCCCC1	5.0	i	i	126.0	125.0*	1.0	118.0	13.0	108.0
Cn1c(-c2ccc(C(C)(C)C)cc2)n[nH]c1=S	-9.0	i	i	92.0	81.0*[inhibitor]	3.7	111.0	9.0	105.0
Cc1ccc(C(C)C)c(OCCNCc2ccccc2)c1	6.0	i	i	134.0*	109.0	4.8	128.0	13.0	105.0
Cc1cc(C)c(NC(=O)CN(C)C(=O)CCC(=O)c2ccc(C)s2)c(C)c1	·	i	·	·	·	0.6	·	·	·
CCOc1nc(NC2CCCC2)nc(N2CCC(C)CC2)n1	5.0	i	i	116.0	109.0	15.1	·	·	·
C=CCc1cccc(CNc2c(C)cc(C)cc2C)c1O	-6.0	i	i	83.0	70.0*[inhibitor]	0.1	98.0	-8.0	97.0
Cc1ccc(-c2n[nH]c(=S)n2/N=C/c2ccc(C)o2)cc1	1.0	i	i	111.0	151.0*	1.1	105.0	1.0	105.0

From PubChem BioAssay
